Tests used:
Experiment in all cases: log2 ratio of Biotin-Ahx-Ub-VS probe labelling (fragment/DMSO); higher = less target engagement (more negative = stronger competition), active = hit call of the paper (q ≤ 0.05, log2 ratio ≤ -1)
Conditions in all cases: compound concentration: 200 uM; treatment time: 3 h
USP19 = biological target: T1, USP19 (UniProt O94966)
T1 sequence (whole entry): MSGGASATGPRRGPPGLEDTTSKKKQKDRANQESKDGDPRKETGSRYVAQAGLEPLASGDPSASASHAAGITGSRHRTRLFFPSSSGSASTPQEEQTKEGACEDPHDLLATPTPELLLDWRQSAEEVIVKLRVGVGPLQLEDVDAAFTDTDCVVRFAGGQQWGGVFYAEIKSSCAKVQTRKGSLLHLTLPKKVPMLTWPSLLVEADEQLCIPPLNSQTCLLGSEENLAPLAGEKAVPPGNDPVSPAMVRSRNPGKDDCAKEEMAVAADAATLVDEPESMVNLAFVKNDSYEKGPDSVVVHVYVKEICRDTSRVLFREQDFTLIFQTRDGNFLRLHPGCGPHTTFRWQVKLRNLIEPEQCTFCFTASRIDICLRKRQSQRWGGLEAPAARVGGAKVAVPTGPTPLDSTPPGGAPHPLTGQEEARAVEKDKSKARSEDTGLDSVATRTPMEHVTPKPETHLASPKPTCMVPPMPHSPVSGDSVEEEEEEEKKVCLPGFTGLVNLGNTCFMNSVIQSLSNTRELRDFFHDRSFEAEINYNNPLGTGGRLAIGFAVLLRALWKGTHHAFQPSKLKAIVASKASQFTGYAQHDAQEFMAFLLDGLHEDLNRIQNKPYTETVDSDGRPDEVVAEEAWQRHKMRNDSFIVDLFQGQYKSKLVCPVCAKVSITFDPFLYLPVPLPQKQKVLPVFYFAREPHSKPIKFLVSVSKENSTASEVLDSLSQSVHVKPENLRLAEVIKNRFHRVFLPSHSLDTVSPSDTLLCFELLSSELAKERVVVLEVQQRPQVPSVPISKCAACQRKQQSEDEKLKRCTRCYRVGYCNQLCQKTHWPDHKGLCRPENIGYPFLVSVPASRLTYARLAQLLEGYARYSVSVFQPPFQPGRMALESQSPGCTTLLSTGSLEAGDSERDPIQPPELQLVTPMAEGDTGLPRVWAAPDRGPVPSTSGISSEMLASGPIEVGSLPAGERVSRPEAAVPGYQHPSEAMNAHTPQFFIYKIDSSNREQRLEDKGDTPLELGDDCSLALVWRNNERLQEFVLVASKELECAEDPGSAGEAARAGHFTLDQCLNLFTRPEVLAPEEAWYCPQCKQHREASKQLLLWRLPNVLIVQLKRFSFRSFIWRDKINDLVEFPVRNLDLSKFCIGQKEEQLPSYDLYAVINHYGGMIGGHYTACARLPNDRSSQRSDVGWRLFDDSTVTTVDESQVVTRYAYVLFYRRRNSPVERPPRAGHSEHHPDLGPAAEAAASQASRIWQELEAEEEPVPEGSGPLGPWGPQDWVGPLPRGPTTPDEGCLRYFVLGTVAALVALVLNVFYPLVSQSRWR
Summary of the method: (§1)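 Using Biotin-Ahx-Ub-VS at 0.5 µM final for 1 h, DUBs were labelled in HEK293T lysate (495 µg per sample) that had first been treated in triplicate with fragment at 200 µM or vehicle for 3 h. NeutrAvidin enrichment, LysC and trypsin digestion and diaPASEF LC-MS/MS followed. Spectronaut label-free quantities were global-median-normalised. Values are average log2 fragment/vehicle ratios by unpaired t-test, using proteins with ≥2 unique peptides.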

USP22 = biological target: T2, USP22 (UniProt Q9UPT9)
T2 sequence (whole entry): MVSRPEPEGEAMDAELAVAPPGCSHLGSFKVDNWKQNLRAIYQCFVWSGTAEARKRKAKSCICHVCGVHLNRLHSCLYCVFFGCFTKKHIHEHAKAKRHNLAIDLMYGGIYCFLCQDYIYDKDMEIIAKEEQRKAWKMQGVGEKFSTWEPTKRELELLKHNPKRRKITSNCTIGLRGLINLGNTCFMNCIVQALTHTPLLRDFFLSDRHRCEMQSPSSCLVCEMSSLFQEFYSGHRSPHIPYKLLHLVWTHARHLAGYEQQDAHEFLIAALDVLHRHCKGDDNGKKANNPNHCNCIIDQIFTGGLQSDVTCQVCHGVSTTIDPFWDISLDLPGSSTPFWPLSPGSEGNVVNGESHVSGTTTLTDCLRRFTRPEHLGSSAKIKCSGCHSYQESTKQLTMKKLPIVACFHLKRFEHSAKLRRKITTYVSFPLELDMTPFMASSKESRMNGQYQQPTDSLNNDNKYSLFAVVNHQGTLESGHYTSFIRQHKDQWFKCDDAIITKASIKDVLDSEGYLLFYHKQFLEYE
Summary of the method: as §1

USP24 = USP24 (UniProt Q9UPU5)
Summary of the method: as §1

USP25 = biological target: T3, USP25 (UniProt Q9UHP3)
T3 sequence (whole entry): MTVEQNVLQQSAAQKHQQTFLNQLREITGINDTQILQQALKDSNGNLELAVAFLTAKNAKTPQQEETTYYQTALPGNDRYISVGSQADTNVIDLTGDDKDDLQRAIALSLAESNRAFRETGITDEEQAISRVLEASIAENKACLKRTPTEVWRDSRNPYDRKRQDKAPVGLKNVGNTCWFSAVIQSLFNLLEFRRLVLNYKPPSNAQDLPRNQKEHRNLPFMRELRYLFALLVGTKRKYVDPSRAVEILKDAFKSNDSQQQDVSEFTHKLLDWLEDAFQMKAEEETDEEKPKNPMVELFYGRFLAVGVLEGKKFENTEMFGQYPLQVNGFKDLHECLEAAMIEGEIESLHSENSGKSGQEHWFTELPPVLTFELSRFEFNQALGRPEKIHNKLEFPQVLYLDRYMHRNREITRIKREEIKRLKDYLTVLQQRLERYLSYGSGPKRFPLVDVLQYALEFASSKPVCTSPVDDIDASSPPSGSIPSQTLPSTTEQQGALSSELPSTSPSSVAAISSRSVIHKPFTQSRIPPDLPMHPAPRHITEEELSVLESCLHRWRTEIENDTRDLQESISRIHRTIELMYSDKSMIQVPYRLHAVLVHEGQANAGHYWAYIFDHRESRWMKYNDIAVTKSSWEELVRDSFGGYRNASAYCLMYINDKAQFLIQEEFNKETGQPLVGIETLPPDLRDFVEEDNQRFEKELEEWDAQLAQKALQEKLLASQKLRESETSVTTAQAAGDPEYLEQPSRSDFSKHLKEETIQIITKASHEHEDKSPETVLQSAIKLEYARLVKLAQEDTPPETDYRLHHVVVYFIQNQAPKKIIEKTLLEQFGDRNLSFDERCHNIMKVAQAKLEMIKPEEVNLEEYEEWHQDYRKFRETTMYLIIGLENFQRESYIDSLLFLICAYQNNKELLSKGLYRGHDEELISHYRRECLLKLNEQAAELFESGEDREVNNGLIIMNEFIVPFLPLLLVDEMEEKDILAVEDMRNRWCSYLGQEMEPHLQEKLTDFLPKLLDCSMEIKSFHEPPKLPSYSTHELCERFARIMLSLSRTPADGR
Summary of the method: as §1

USP28 = biological target: T4, USP28 (UniProt Q96RU2)
T4 sequence (whole entry): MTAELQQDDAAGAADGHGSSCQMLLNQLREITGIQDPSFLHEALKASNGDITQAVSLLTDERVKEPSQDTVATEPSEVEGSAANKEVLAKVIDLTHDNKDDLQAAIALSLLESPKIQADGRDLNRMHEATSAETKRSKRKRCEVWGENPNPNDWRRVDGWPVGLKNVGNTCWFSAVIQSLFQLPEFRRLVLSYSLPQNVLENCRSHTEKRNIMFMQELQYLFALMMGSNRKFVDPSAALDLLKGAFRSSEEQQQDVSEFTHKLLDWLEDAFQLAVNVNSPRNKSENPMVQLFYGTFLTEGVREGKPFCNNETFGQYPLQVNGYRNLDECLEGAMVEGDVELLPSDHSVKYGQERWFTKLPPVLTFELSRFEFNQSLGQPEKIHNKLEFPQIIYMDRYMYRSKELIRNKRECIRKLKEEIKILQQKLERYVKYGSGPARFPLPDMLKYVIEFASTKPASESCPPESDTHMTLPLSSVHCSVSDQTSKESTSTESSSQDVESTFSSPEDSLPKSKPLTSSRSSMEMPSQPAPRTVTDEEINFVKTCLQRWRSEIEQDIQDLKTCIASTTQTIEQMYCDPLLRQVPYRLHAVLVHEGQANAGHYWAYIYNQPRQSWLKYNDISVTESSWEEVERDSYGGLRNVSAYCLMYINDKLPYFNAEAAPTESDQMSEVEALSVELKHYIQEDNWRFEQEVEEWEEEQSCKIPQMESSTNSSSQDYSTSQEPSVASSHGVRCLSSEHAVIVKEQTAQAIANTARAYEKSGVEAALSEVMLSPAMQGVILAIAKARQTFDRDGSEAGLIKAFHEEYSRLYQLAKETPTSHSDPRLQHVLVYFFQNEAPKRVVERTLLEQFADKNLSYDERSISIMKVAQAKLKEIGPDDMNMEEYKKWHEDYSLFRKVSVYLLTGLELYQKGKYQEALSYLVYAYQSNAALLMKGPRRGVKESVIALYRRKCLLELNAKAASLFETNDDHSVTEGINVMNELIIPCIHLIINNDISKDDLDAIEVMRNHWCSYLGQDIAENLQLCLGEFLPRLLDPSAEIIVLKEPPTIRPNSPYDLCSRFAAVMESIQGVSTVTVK
Summary of the method: as §1

Measured: log2 ratio of Biotin-Ahx-Ub-VS probe labelling

Sequence of USP24 (Q9UPU5 whole entry): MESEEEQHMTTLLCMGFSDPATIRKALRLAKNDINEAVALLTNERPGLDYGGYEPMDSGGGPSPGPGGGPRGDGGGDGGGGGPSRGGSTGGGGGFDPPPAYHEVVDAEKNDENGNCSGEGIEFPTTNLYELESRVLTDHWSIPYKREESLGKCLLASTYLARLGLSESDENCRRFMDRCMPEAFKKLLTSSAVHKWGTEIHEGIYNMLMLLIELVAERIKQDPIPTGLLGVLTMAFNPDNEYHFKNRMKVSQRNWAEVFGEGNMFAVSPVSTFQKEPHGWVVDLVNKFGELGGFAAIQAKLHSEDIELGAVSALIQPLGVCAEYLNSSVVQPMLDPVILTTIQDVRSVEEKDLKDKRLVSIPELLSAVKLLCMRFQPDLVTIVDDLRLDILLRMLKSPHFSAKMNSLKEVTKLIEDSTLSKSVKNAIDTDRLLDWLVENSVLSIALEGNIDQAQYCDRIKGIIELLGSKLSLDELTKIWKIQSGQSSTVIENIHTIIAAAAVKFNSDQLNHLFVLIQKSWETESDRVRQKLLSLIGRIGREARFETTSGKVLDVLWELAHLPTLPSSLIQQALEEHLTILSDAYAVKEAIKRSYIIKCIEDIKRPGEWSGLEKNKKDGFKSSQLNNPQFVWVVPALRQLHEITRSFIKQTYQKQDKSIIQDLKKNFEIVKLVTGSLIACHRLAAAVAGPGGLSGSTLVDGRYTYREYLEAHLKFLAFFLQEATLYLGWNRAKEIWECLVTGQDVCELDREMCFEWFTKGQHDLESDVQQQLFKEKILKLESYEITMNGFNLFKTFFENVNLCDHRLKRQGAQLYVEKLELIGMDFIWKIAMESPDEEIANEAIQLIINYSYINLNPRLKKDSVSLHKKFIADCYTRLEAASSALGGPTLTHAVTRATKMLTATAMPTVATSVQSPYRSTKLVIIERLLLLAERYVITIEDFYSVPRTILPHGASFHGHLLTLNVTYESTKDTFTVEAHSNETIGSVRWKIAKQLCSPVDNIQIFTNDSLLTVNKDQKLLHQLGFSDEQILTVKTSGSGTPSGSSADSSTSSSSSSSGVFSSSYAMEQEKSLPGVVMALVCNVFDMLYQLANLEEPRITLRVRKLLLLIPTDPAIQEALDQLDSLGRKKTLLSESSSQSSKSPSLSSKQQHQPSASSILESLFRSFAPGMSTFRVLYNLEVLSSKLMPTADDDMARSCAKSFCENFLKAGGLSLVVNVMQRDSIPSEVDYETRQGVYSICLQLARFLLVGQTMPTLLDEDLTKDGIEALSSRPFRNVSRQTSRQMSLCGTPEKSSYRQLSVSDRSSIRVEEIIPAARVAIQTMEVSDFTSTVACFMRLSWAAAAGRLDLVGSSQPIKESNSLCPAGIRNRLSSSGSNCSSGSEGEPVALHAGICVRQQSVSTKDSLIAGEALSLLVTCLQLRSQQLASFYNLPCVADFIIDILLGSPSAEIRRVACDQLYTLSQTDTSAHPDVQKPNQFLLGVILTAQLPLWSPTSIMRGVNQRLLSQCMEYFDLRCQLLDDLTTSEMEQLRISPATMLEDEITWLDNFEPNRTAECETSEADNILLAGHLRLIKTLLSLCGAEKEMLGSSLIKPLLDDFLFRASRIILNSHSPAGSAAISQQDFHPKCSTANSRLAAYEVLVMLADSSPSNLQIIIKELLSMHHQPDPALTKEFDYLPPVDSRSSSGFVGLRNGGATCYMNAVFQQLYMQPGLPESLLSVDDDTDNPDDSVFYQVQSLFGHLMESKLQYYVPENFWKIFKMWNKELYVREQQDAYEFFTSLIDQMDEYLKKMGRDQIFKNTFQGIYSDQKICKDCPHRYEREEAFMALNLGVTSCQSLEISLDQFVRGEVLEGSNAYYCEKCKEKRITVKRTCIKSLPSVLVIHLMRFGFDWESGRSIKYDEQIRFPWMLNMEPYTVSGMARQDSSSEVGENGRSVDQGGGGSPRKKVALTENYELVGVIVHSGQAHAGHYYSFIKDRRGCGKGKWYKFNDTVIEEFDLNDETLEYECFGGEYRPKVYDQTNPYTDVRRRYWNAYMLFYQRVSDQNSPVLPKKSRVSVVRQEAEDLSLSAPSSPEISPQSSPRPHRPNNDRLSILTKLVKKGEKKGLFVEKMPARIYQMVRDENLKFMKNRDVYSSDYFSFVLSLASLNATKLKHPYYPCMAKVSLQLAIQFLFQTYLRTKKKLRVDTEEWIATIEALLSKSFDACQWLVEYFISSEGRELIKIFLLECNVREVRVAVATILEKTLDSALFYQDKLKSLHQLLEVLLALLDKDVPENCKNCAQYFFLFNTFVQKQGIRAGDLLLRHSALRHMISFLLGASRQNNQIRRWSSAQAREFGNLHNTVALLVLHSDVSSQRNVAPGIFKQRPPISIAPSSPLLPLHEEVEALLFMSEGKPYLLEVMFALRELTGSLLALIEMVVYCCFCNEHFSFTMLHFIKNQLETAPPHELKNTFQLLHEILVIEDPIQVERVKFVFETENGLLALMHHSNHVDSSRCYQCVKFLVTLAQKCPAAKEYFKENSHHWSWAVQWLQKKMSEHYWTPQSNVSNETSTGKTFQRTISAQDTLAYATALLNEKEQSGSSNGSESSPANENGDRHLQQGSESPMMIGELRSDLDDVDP

Cc1ncsc1CCNC(=O)CCl
inactive: USP19 0.249 | USP22 0.314 | USP24 0.197 | USP25 -0.144 | USP28 0.0198

Reference: the supplement of paper PMC11732987, “Enantioselective OTUD7B fragment discovery through chemoproteomics screening and high-throughput optimisation” (Communications Chemistry, 2025)
